From PubChem BioAssay (NCATS)
Results filed as inconclusive are left out. Where a call stands in place of a potency, no number is given. The source made the active and inactive calls. The call rests on the fitted dose curve.

Experiments:
[1] = Primary qHTS for Huh7 cytotoxicity: counterscreen for inhibitors of MERS-S pseudotyped particle cell entry (AID 1479147); details: outcome: dose series up to 57.1 µM unless noted
[2] = Primary qHTS for inhibitors of MERS-S pseudo-typed particle cell entry (AID 1479149); details: outcome: dose series up to 57.1 µM unless noted; further: nearly all actives have a fitted effect of over 60% in size
[3] = Primary qHTS for Vero E6 cytotoxicity: counterscreen for inhibitors of SARS-S pseudo-typed particle cell entry (AID 1479150); details: outcome: dose series up to 57.1 µM unless noted
[4] = Cytotoxicity counterscreen for inhibitors of SARS-CoV-2 cell entry (AID 1645845); details: outcome: dose series up to 57.1 µM unless noted; further: nearly all actives have a fitted effect of over 50% in size
How it was run: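 ATP-content luminescence (ATPLite 1step, 15 min RT) read after 48 h compound exposure of Expi293F cells stably expressing human ACE2; normalized to cells-only wells and media-only wells.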

[5] = Primary qHTS to identify inhibitors of SARS-CoV-2 cell entry (AID 1645846); details: SARS-CoV-2 pseudovirus cell entry assay, luminescence; activity change, negative = inhibition: at 57.1 µM (top of the series) unless noted; further: nearly all actives have a fitted effect of over 45% in size; further: potency means the concentration at half of the fitted maximal effect
How it was run: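 Entry measured by luciferase signal 48 h after adding SARS-CoV-2-S pseudotyped MLV particles to HEK293-ACE2 cells preincubated 1 h with compounds. Normalisation: bald particles and spike particles.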

[6] = VSVG counterscreen qHTS to identify inhibitors of SARS-CoV-2 cell entry (AID 1645847); further: potency means the concentration at half of the fitted maximal effect; nearly all actives have a fitted effect of over 65% in size
How it was run: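 Luminescence read after 48 h infection at 37 C with VSV-G-pseudotyped MLV particles, following 1 h compound exposure of Expi293F cells stably expressing human ACE2; scaled between bald particle and VSV-G particle wells.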

OCc1ccccc1
Potency [1]: inactive
Potency [2]: inactive
Potency [3]: inactive
Potency [4]: inactive
activity change, negative = inhibition [5]: 3.04%

CCC(=O)O[C@@H]1[C@@H](C)O[C@@H](O[C@H]2[C@H](N(C)C)[C@@H](O)[C@H](O[C@H]3[C@@H](CC=O)C[C@@H](C)[C@@H](OC(C)=O)/C=C/C=C/C[C@@H](C)OC(=O)C[C@@H](OC(=O)CC)[C@@H]3OC)O[C@@H]2C)C[C@]1(C)OC(C)=O
Potency [1]: inactive
Potency [2]: inactive
Potency [3]: inactive
Potency [4]: inactive
activity change, negative = inhibition [5]: -16.2%

CN(C)C(=O)NC1CCC(CCN2CCN(c3cccc(Cl)c3Cl)CC2)CC1 (stereo unspecified)
Potency [1]: inactive
Potency [2]: inactive
Potency [3]: inactive
Potency [4]: inactive
activity change, negative = inhibition [5]: -20.6% [at 27.1 µM]

CN1C2CC[C@@H]1CC(OC(=O)[C@H](CO)c1ccccc1)C2 (stereo partly specified)
Potency [1]: inactive
Potency [2]: inactive
Potency [3]: inactive
Potency [4]: inactive
activity change, negative = inhibition [5]: -26.3%

COc1c(O)cc2c(c1O)[C@H]1O[C@@H](CO)[C@H](O)[C@@H](O)[C@@H]1OC2=O
Potency [1]: inactive
Potency [2]: inactive
Potency [3]: inactive
Potency [4]: inactive
activity change, negative = inhibition [5]: -14.9%

C/C(=C(/CCO)SSCC1CCCO1)N(C=O)Cc1cnc(C)nc1N (stereo unspecified)
Potency [1]: inactive
Potency [2]: inactive
Potency [3]: inactive
Potency [4]: inactive
activity change, negative = inhibition [5]: -21.7%

CCCCC(C)(O)CC=C[C@H]1[C@H](O)CC(=O)[C@H]1CCCCCCC(=O)OC (stereo partly specified)
Potency [1]: inactive
Potency [2]: inactive
Potency [3]: inactive
Potency [4]: inactive
Potency [5]: inactive

Cc1[nH]cnc1C[C@H]1CCc2c(C)c3ccccc3n2C1=O
Potency [1]: inactive
Potency [2]: inactive
Potency [3]: inactive
Potency [4]: inactive
activity change, negative = inhibition [5]: -26.5%

CC1CCC(C(C)C)C(OC(=O)c2ccccc2O)C1 (stereo unspecified)
Potency [1]: inactive
Potency [2]: inactive
Potency [3]: inactive
Potency [4]: inactive
Potency [5]: inactive

Cc1c(Cl)c(C)[n+]([O-])c(Cl)c1-c1noc(-c2cc(O)c(O)c([N+](=O)[O-])c2)n1
Potency [1]: inactive
Potency [2]: inactive
Potency [3]: inactive
Potency [4]: inactive
Potency [5]: 14.1 µM (active)

N=C1CCCN1Cc1[nH]c(=O)[nH]c(=O)c1Cl
Potency [1]: inactive
Potency [2]: inactive
Potency [3]: inactive
Potency [4]: inactive
activity change, negative = inhibition [5]: -1.38%

C/C(=C\c1csc(C)n1)[C@@H]1C[C@@H]2O[C@]2(C)CCC[C@H](C)[C@H](O)[C@@H](C)C(=O)C(C)(C)[C@@H](O)CC(=O)N1
Potency [1]: inactive
Potency [2]: inactive
Potency [3]: inactive
Potency [4]: inactive
Potency [5]: 2.82 µM (active)
Potency [6]: 0.152 µM (active)

CCCCC(CC)COc1ccc(-c2nc(-c3ccc(OC)cc3)nc(-c3ccc(OCC(CC)CCCC)cc3O)n2)c(O)c1 (stereo unspecified)
activity change, negative = cytotoxicity [1]: -14.4% [at 5.34 µM] (inactive)
activity change, negative = inhibition [2]: -1.24% [at 5.34 µM] (inactive)
activity change, negative = cytotoxicity [3]: -1.62% [at 5.34 µM] (inactive)
activity change, negative = cytotoxicity [4]: -8.22% [at 5.25 µM] (inactive)
outcome [5]: inactive [at 5.25 µM]
